Screening results from PubChem.
Rows were chosen to be rich in hits. Some 1.3% of all compounds tested hit in one or more screens of this group.
FadD28 FP inh: blocks FadD28 binding to the bisubstrate probe; fluorescence polarization; inhibition, % at 12.5 µM; 360,000 tested, 0.22% active; in the data active = inhibition above about 8.5%, passing the limit was not always enough
RecA splice inh: blocks M. tuberculosis RecA intein splicing. P9WHJ3. cell-free RecA intein splicing, fluorescence. inhibition, % (test concentration not listed). 290,000 tested, 0.75% active. AID 2221; in the data active = inhibition above about 30%;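 also: 0% = vehicle wells and 100% = reference inhibitor control wells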
BJeLR lethal: kills HRASV12-expressing BJeLR cells. BJeLR (HRASV12) viability, CellTiter-Glo ATP luminescence, 48 h. 300,000 tested, 0.17% active. inhibition, % (test concentration not listed); in the data active = inhibition above about 50%
PrP UTR inh: inhibition of PrP 5' UTR reporter expression; cell-based PrP 5' UTR mRNA reporter, plate reader; 340,000 tested, 0.35% active; inhibition, % (no concentration beside the values); in the data active = inhibition above about 52%; also: 0 = median of the neutral control wells
Mtb UGM inh: inhibitors of M. tuberculosis UDP-galactopyranose mutase; P9WIQ1; purified UGM, fluorescence polarization probe displacement; inhibition, % at 10 µM; 320,000 tested, 0.06% active; AID 504406; in the data active = inhibition above about 10%, passing the limit was not always enough
Target sequence (P9WIQ1 whole entry, looked up): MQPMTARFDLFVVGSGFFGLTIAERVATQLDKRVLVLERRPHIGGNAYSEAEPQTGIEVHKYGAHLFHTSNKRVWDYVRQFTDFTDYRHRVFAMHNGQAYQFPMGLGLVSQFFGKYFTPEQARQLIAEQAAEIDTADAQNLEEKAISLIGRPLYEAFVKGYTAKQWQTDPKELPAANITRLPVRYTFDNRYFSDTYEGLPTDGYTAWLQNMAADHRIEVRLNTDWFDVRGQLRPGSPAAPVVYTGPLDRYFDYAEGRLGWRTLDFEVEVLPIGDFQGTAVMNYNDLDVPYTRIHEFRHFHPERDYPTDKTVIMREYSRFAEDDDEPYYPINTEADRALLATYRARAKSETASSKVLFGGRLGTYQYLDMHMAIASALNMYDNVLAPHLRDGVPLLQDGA
Rv3671c inh: inhibits the M. tuberculosis serine protease Rv3671c; 320,000 tested, 0.048% active; inhibition, % at 5.96 µM; in the data active = inhibition above about 38%;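 also: extracellular domain of Rv3671c used as enzyme; 0% = enzyme with DMSO and 100% = no enzyme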
An asterisk follows results filed as active; · = no result shown.

SMILES	FadD28 FP inh	RecA splice inh	BJeLR lethal	PrP UTR inh	Mtb UGM inh	Rv3671c inh
COc1ccc(CCNc2nnc(Sc3nnnn3-c3ccccc3)s2)cc1OC	-2.8	14.4	59.6*	-11.0	0.2	-11.8
CCOC(=O)c1c(NC(=O)/C=C\C(=O)O)sc(C)c1-c1ccccc1	-4.3	56.3*	0.9	-15.1	1.8	5.1
O=C(/C=C/c1ccccc1)c1ccc2c3c(cccc13)CC2	-1.8	33.9*	-7.6	-90.3	0.3	-20.2
[O-]/C(=C(\C(=S)Nc1cccc2ccccc12)[n+]1cccc(CO)c1)c1ccc(Cl)s1	-3.6	·	·	-53.2	·	·
COc1ccccc1C1/C(=C(/O)c2ccccc2)C(=O)C(=O)N1CC(C)O (configuration not stated)	10.0*	-3.1	-3.5	-6.7	-0.6	-4.7
Nc1nc(N)c2cc(Sc3ccc4ccccc4c3)ccc2n1	-3.3	7.9	60.2*	·	0.5	34.1
O=C(NCCc1ccccc1)c1cc(-c2ccccc2)c(N2CCOCC2)s1	-1.1	0.8	-6.3	-11.0	-1.1	2.7
N[C@@H](Cc1cc(I)c(O)c(I)c1)C(=O)O	10.0*	-2.9	-2.4	-11.1	0.9	-6.5
N#CCC(=O)Nc1ccc(C(=O)OCC(=O)Nc2cccc(C(F)(F)F)c2)cc1	11.2*	1.4	2.3	-10.6	-0.8	-118.2
Cc1ccc2nc(N/N=C\c3ccc([N+](=O)[O-])o3)nc(-c3ccccc3)c2c1	0.3	42.4*	-6.4	1.9	-2.7	4.6
CCOC(=O)C1CCCN(C(=O)c2ccccc2NC(=O)C2=C(C)OCCS2)C1 (configuration not stated)	0.0	-2.0	10.4	-8.1	-0.1	-1.3
CCOC(=O)/C(C#N)=C/c1cccc(C)c1	-4.0	-3.7	-2.9	-23.8	-1.9	·
O=C(CN1C(=O)S/C(=C\c2ccccc2)C1=O)Nc1cc([N+](=O)[O-])ccc1O	17.6*	4.4	-2.4	-14.8	-0.5	0.2
C=C1C(=O)C=C2CN(C(=O)c3ccccc3)[C@@](Cc3ccc(F)cc3)(C(=O)OC)[C@@H]12	-1.2	21.9	107.4*	-23.8	-0.7	-4.0
COc1ccccc1NC(=O)N(C)C[C@@H]1OCc2cn(nn2)CCCC(=O)N([C@H](C)CO)C[C@H]1C	-3.7	·	·	·	·	·
O=C(c1ccc(Cl)cc1[N+](=O)[O-])N1CCOCC1	-0.2	0.6	-5.6	-9.0	-0.6	-1.2
COc1cc(/C=C2\SC(=O)N(CC(=O)Nc3cccc(C)c3)C2=O)ccc1OC(C)C(=O)O (configuration not stated)	81.2*	1.3	-4.8	-17.4	-1.1	-3.1
COc1cc(/C=C2\CCC(C)C3=C(c4cc(OC)c(OC)c(OC)c4)C(C#N)=C(N)OC32)cc(OC)c1OC (configuration not stated)	0.1	·	·	3.3	·	·
Cc1cc(NC(=O)CCSc2ccccc2)no1	-0.5	-1.0	·	6.8	2.4	6.7
CCCCCn1c(N)c(C(=O)NCCN2CCOCC2)c2nc3ccccc3nc21	-6.3	-122.2	-3.8	-15.2	0.3	4.0
CC(O)(c1ccc(F)c(F)c1)c1nc(-c2cc(F)cc(F)c2)cs1 (configuration not stated)	-5.8	·	·	·	·	·
COc1ncnc2c1ncn2CCCN(C)CCc1ccccn1	-2.2	·	·	·	·	·
O=c1cc(CSc2nnnn2-c2ccccc2)[nH]c2[nH]n(-c3ccccc3)c(=O)c12	8.9*	1.3	5.6	-4.8	-0.3	8.2
Cc1sc(NC(=O)/C=C/C(=O)O)c(C(N)=O)c1-c1ccc(C(C)(C)C)cc1	0.6	61.3*	7.7	-3.1	1.1	2.6
COc1ccc2c(c1)c1nc3ccccc3nc1n2CC(=O)OC(C)C	-2.9	-17.6	-1.2	-19.9	18.7*	3.2
SMILES	FadD28 FP inh	RecA splice inh	BJeLR lethal	PrP UTR inh	Mtb UGM inh	Rv3671c inh
COC(=O)c1c(C)oc2ccc(N(C(=O)c3ccncc3)S(=O)(=O)c3ccc(C)cc3C)cc12	-0.9	56.1*	15.1	-29.1	-2.3	-19.0
CC[C@H](C)[C@@H](CO)NC(=O)[C@H]1O[C@@H](n2ccc(N)nc2=O)[C@H](O)[C@@H]1O	-0.4	·	·	·	·	·
CC(=O)Nc1ccc(NC(=O)Nc2cccc(Cl)c2)cc1	-0.1	-4.9	11.1	-29.4	2.3	2.3
C/C(=N\Nc1ccc(Cl)c(C(=O)O)c1)c1ccc[nH]1	27.7*	-0.2	-5.1	14.0	-0.7	-1.8
COc1ccccc1C1/C(=C(/O)c2ccccc2)C(=O)C(=O)N1CCO (configuration not stated)	-3.4	0.2	-1.6	-8.5	0.1	-8.5
COc1ccc(NC(=O)Cn2c(=O)oc3cc(S(=O)(=O)N4CCCC4)ccc32)c(OC)c1	0.0	-2.8	5.2	-15.2	3.4	5.0
CCOC(=O)/C(=C\c1ccccc1)C(=O)c1cc(C(C)=O)c(Nc2ccccc2)s1	-4.1	6.8	6.0	-43.7	1.7	-8.2
COc1ccccc1C(=O)N/C(=C\c1cn(S(=O)(=O)N(C)C)c2ccccc12)C(=O)N1CCN(C)CC1	-1.0	·	·	·	·	·
C[C@@H](NCCc1ccc(O)cc1)[C@@H](O)c1ccc(O)cc1	-0.8	-0.1	-0.5	0.6	-2.8	5.2
COc1cc(/C=C2/C(C)=C(C#N)c3nc(N)c(C#N)c(C)c32)ccc1OCC(=O)O	·	17.0	-8.4	-17.6	2.0	0.1
Cc1c(C(c2cccc([N+](=O)[O-])c2O)c2c(C)n(C)n(-c3ccccc3)c2=O)c(=O)n(-c2ccccc2)n1C	1.7	-4.1	·	-13.2	0.6	-0.2
CCCCCCCCCCn1c2c(c(=N)c3c1CCC3)CCC2	-9.0	31.7*	56.2*	4.9	-2.1	6.1
CN(C)CC(CCC(CN(C)C)C(O)(c1ccccc1)c1ccccc1)C(O)(c1ccccc1)c1ccccc1 (configuration not stated)	·	1.5	83.2*	·	·	·
COc1ccc(OC)c(C2C(C#N)=C(N)Oc3cc(C)[nH]c(=O)c32)c1 (configuration not stated)	-1.4	-3.2	-2.0	-16.6	1.2	-12.4
O=C(N/N=C\c1ccc(-c2ccccc2[N+](=O)[O-])o1)C1COc2cc3ccccc3cc2O1 (configuration not stated)	-0.2	12.7	-5.9	-19.1	2.4	-40.5
N#C/C(=C\c1ccc(O)c(O)c1)C(=O)NCCc1ccccc1	11.1*	·	·	-25.9	-2.0	1.8
Nc1ccc2c3c(cccc13)C(=O)N(c1ccccc1)C2=O	-2.7	-71.6	4.0	-4.1	·	·
Cn1nnnc1N=N/C(=N/Nc1ccccc1)c1ccccc1	-1.6	1.6	66.1*	13.3	-1.2	14.0
CCN(CC)c1ccc(/C=N/NC(=O)c2ccco2)c(O)c1	-0.7	-95.1	57.8*	-42.5	1.3	12.9
O=C(NC1=C(Nc2ccc(F)cc2)C(=O)c2ccccc2C1=O)c1ccc(Cl)cc1	-3.9	58.9*	-13.9	-28.3	0.4	-52.5
S=c1[nH]nc(C2CCCCC2)n1/N=C/c1cccc(Br)c1	-2.8	-1.4	-1.3	-4.5	0.5	-2.7
Cc1ccccc1CC(=O)Nc1ccc2c(c1)c(=O)n(C)n2-c1cccs1	-1.9	·	·	·	·	·
